TEAD-YAP inh: TEAD-YAP interaction inhibition, primary screen, TEAD-YAP interaction inhibitor project, luminescence, HEK-TIYL cells; 640,000 compounds, 1.4% hits; TEAD-Gal4/YAP UAS-luciferase luminescence; inhibition, % at 9.12 µM; in the data active = inhibition above about 32%;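 note: 0% = median of test compound wells and 100% = reference inhibitor wells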
MITF inh: MITF inhibitors, primary screen, biochemical, AlphaScreen, human; Microphthalmia-associated transcription factor (Homo sapiens), O75030; AlphaScreen MITF homodimerization, bead proximity signal; inhibition, % at 2.6 µM; 650,000 compounds, 0.91% hits; AID 1259374, 2018; in the data active = inhibition above about 50%;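 note: 0% = vehicle wells with protein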
GPR151 ag: activators of human GPR151, primary screen, cell-based, PathHunter beta-arrestin, luminescence. PathHunter beta-arrestin GPR151 cells. 650,000 compounds, 1% hits. AID 1508602, 2020. activation, % at 11.2 µM. G-protein coupled receptor 151 (Homo sapiens), Q8TDV0; in the data active = activation above about 4.9%;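 note: 0% = median of compound wells and 100% = cells with positive control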
Target sequence (Q8TDV0 whole entry, looked up): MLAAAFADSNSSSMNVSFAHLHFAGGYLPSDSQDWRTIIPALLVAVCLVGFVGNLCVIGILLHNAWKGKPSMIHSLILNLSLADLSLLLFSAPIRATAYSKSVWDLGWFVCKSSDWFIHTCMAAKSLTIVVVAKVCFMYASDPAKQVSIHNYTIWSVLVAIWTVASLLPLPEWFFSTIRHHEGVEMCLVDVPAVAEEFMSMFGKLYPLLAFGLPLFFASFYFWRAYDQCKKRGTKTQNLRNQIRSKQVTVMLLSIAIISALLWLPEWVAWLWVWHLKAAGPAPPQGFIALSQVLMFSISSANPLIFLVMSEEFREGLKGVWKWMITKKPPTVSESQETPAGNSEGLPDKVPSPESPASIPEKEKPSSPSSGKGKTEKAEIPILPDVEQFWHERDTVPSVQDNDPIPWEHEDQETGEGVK
FBW7 activator: FBW7 E3 ligase activators, primary screen, biochemical, AlphaScreen, human. F-box/WD repeat-containing protein 7 (Homo sapiens), Q969H0. AlphaScreen FBW7–phospho-cyclin E peptide binding, activator screen. normalized activity (activation), % at 26.1 µM. 650,000 compounds, 0.13% hits; in the data active = normalized activity above about 1.9%;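 note: purified mutant Fbw7 with reduced substrate affinity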
GPR151 conf act: GPR151 activators, triplicate retest, confirmation, cell-based, PathHunter beta-arrestin, luminescence | GPR151 PathHunter beta-arrestin cells, 90 min; % of EA-reagent control over plate median | shares compounds with GPR151 ag | 6,700 tested, under 10 active | AID 1508609, 2020 | activation, % at 11.2 µM;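 active = mean percent activation across replicates above the confirmation screen cutoff of 4.91%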
GPR119 ag: GPR119 activators in beta-arrestin cells, counter-screen for GPR151 activator project, cell-based, PathHunter beta-arrestin, luminescence, triplicate; shares compounds with GPR151 ag; 90 min; 0 = compound-well median, 100 = enzyme-acceptor control; activation, % at 11.2 µM; 6,700 compounds, 0.3% hits;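 active = mean percent activation in the counterscreen above 29.09%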;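 note: counterscreen on off-target GPR119 to flag nonselective hits from the GPR151 activator screen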
Active calls of the source: *; x = no result shown. Sampled rows, rich in hits. Any-hit rate of the full collection: about 3.5%.

SMILES	TEAD-YAP inh	MITF inh	GPR151 ag	FBW7 activator	GPR151 conf act	GPR119 ag
CN(C)C(=O)Cn1nc(C(=O)N2CCOCC2)cc1-c1cccs1	4	12	1	0	x	x
O=C1N/C(=C/c2ccc(Cl)s2)C(=O)N1c1ccccc1	-10	4	-1	0	x	x
CCCCCOC(=O)C1=C(C)NC2=C(C(=O)CCC2)C1c1cc(Br)c(O)c(OCC)c1 (stereo unspecified)	2	9	5.5*	0	-1	-3
CCOc1cc(-c2noc(CCC(=O)NC)n2)cc(Br)c1OC	6	-17	6.6*	0	0	8
COc1cc([N+](=O)[O-])ccc1NC(=S)N1CCN(c2ncccn2)CC1	-3	-20	-2	0	x	x
Cc1nnsc1C(=O)N/N=C/c1ccccc1	7	22	1	0	x	x
CCOC(=O)c1ccc(-n2c(C)cn3c4c(=O)n(CCC(C)C)c(=O)n(C)c4nc23)cc1	10	1	5.1*	0	0	5
CN1C(=O)c2ccc(C(=O)Nc3ccc(Br)cc3C(=O)O)cc2C1=O	9	-2	7.9*	0	0	2
NC(=O)C1(N2CCCCC2)CCN(C(=O)Nc2ccc(F)cc2F)CC1	-3	3	5.9*	0	1	5
CCN(CC)C(=O)CN1C(=O)C(O)(CC(=O)c2ccccc2)c2ccccc21 (stereo unspecified)	5	11	7.6*	1	0	1
Nc1ccc2c(c1)-c1cc(N)ccc1OCCOCCOCCOCCO2	1	-18	0	0	x	x
CCN(CC)C(=O)CN(c1ccccc1)S(=O)(=O)c1ccc(C)cc1	-3	13	6.4*	0	2	12
O=C(Cn1nnnc1CN1CCCCCC1)N1CCCCC1c1cccnc1 (stereo unspecified)	6	9	5.7*	0	1	10
COc1ccc(-c2noc(CN(C(=O)c3cc(Cl)ccc3OC)C(C)C)n2)cc1	-5	-2	0	0	x	x
CC(=O)O[C@H]1CCC2(C)C3=C(CCC2C1(C)C)[C@]1(C)CCC(C(C)CCC=C(C)C)[C@@]1(C)CC3 (stereo partly specified)	-12	12	3	0	x	x
CC1CCCN(C2=NC(=O)/C(=C/c3ccc(F)cc3)S2)C1 (stereo unspecified)	-25	6	-1	0	x	x
Cc1ccc(Cl)cc1NC(=O)Cn1cnc2c(-c3ccccc3)csc2c1=O	1	1	7.3*	0	-1	-1
O=c1cc(Nc2ccc3c(c2)OCO3)[nH]c(=O)n1-c1ccc(Br)cc1	4	9	22*	0	0	4
O=C(O)CCCC(=O)Nc1ccc(OC(F)(F)F)cc1	1	6	0	0	x	x
CCCCN1C(=O)SC(Nc2ccc(F)cc2)C1=O (stereo unspecified)	3	6	8.2*	0	-2	-7
O=C(O)c1ccc2c(c1)C(=O)N(c1ccccc1[N+](=O)[O-])C2=O	6	12	2	1	x	x
CCCCCC(=O)CC[C@@H]1[C@@H](C/C=C\CCCC(=O)OC(C)C)[C@@H](O)C[C@H]1O	x	8	0	x	x	x
COc1ccccc1N1CCN(S(=O)(=O)c2ccc(Br)cc2C)CC1	-7	-17	8.5*	0	0	-7
O=C(N=C1N=C2C=CC(Cl)=CN2Cc2ccccc21)c1cc[n+]([O-])cc1	1	7	-1	0	x	x
COc1cc(NC(=S)N2CCN(c3ccccn3)CC2)cc(OC)c1	-6	-2	11*	0	0	2
CN(C)S(=O)(=O)c1cc(NC=C(C#N)C#N)ccc1Cl	-2	-4	-3	0	x	x
Cc1cccn2c(CNCCc3ccccn3)c(C(=O)N3CCOCC3)nc12	-6	-9	5.9*	0	0	3
COc1cc(CN2CCC(C(=O)N3CCCC(C)C3)CC2)ccc1O (stereo unspecified)	5	24	2	0	x	x
O=C(Nc1ccc(F)c(F)c1)c1ccccc1F	-35	0	-2	0	x	x
CCOC(=O)C[n+]1c(C)sc2ccc(OC)cc21	21	-5	6.1*	0	0	0

Bioassay records as filed in PubChem BioAssay.
